# Measurements as given in PubChem BioAssay (NCATS).
# Records with an inconclusive call do not appear. A call without a number means that no potency is given here. Active and inactive are the calls of the source. Calls come from the whole dose curve; as a rule, active = well fitted curve in the direction sought with a large enough effect; inconclusive = small, poorly fitted or top-dose-only effect, or another doubt; inactive = no such curve, though single readings can be large; an effect the other way counts as inactive or inconclusive.
# How the values were obtained:
# [1] = qHTS of pediatric cancer cell lines to identify multiple opportunities for drug repurposing: Primary screen for OHS-50 cells (AID 1347103); note: nearly all actives have a fitted effect of over 40% in size; note: potency is the fitted concentration of half-maximal effect
# Procedure, shortened: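 Cells (500-1,000/well) rested 5 h, then received compounds for 48 h; metabolically active cells were measured by CellTiter-Glo luminescence. Final concentrations spanned up to 46 µM (MIPE, 11-point) or 0.59 nM-46 µM (NPC, 8-point) in primary screens, 11-point in follow-ups.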
# [2] = qHTS of pediatric cancer cell lines to identify multiple opportunities for drug repurposing: Primary screen for MG 63 (6-TG R) cells (AID 1347105); note: nearly all actives have a fitted effect of over 50% in size
# Procedure, shortened: (§1)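 Viability was measured as metabolically active cells after 48 hours of treatment, read by CellTiter-Glo luminescence. Compounds were tested at multiple final concentrations, giving concentration-response curves.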
# [3] = qHTS of pediatric cancer cell lines to identify multiple opportunities for drug repurposing: Primary screen for control Hh wild type fibroblast cells (AID 1347106);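 note: series mostly up to about 46 µM; a drop in luminescence marks cytotoxicity and a rise apparent proliferation; nearly all actives have a fitted effect of over 55% in size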
# Procedure, shortened: (§2)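 Viability after 48 h compound treatment at 37C, 500-1,000 cells/well, read as ATP luminescence with CellTiter-Glo. Primary screens used 11-point (MIPE, 0.78 nM-46 µM) or 8-point (NPC, 0.59 nM-46 µM) final concentrations; follow-up screens used 11-point dilutions.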
# [4] = qHTS of pediatric cancer cell lines to identify multiple opportunities for drug repurposing: Primary screen for Rh30 cells (AID 1347107); note: series mostly up to about 46 µM; nearly all actives have a fitted effect of over 75% in size
# Procedure, shortened: as §2
# [5] = qHTS of pediatric cancer cell lines to identify multiple opportunities for drug repurposing: Primary screen for Rh41 cells (AID 1347108);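 note: series mostly up to about 46 µM; luminescence drop marks cytotoxic hits; nearly all actives have a fitted effect of over 70% in size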
# Procedure, shortened: as §1
# [6] = qHTS of pediatric cancer cell lines to identify multiple opportunities for drug repurposing: Primary screen for RD cells (AID 1347104); note: nearly all actives have a fitted effect of over 55% in size
# Procedure, shortened: as §1
# [7] = qHTS of pediatric cancer cell lines to identify multiple opportunities for drug repurposing: Confirmatory screen for NB1643 cells (AID 1347109); note: nearly all actives have a fitted effect of over 45% in size
# Procedure, shortened: as §2
# [8] = qHTS of pediatric cancer cell lines to identify multiple opportunities for drug repurposing: Confirmatory screen for A673 cells (AID 1347110); note: nearly all actives have a fitted effect of over 65% in size; note: potency is the fitted concentration of half-maximal effect
# Procedure, shortened: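 Cells plated at 500-1,000/well were treated five hours later with multi-point dilutions up to 46 µM final. After two days, CellTiter-Glo was added and luminescence read.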
# [9] = qHTS of pediatric cancer cell lines to identify multiple opportunities for drug repurposing: Confirmatory screen for BT-12 cells (AID 1347112); note: nearly all actives have a fitted effect of over 55% in size
# Procedure, shortened: as §2
# [10] = qHTS of pediatric cancer cell lines to identify multiple opportunities for drug repurposing: Confirmatory screen for LAN-5 cells (AID 1347113); settings: outcome: dose series up to 45.9 µM; note: nearly all actives have a fitted effect of over 65% in size
# Procedure, shortened: as §2
# [11] = qHTS of pediatric cancer cell lines to identify multiple opportunities for drug repurposing: Confirmatory screen for NB-EBc1 cells (AID 1347115); note: nearly all actives have a fitted effect of over 45% in size; note: potency is the fitted concentration of half-maximal effect
# Procedure, shortened: as §2
# [12] = qHTS of pediatric cancer cell lines to identify multiple opportunities for drug repurposing: Confirmatory screen for SJ-GBM2 cells (AID 1347116); settings: outcome: dose series up to 45.9 µM; note: nearly all actives have a fitted effect of over 60% in size
# Procedure, shortened: (§3)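 Viability measured as metabolically active cells via CellTiter-Glo luminescence following 48 hours of compound exposure, 11-point dilutions in confirmatory testing. 500-1,000 cells/well plated 5 hours before dosing; controls were DMSO and 2.3 µM bortezomib.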
# [13] = qHTS of pediatric cancer cell lines to identify multiple opportunities for drug repurposing: Confirmatory screen for BT-37 cells (AID 1347117); note: nearly all actives have a fitted effect of over 55% in size
# Procedure, shortened: as §2
# [14] = qHTS of pediatric cancer cell lines to identify multiple opportunities for drug repurposing: Confirmatory screen for MG 63 (6-TG R) cells (AID 1347119); note: nearly all actives have a fitted effect of over 55% in size
# Procedure, shortened: as §2
# [15] = qHTS of pediatric cancer cell lines to identify multiple opportunities for drug repurposing: Confirmatory screen for control Hh wild type fibroblast cells (AID 1347121); note: nearly all actives have a fitted effect of over 70% in size
# Procedure, shortened: as §2
# [16] = qHTS of pediatric cancer cell lines to identify multiple opportunities for drug repurposing: Confirmatory screen for Rh41 cells (AID 1347123);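 note: 48 h compound exposure; nearly all actives have a fitted effect of over 60% in size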; note: potency is the fitted concentration of half-maximal effect
# Procedure, shortened: as §2
# [17] = qHTS of pediatric cancer cell lines to identify multiple opportunities for drug repurposing: Confirmatory screen for SK-N-MC cells (AID 1347111);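 note: potency is the fitted concentration of half-maximal effect; cells exposed to compound for 48 h before the readout; nearly all actives have a fitted effect of over 70% in size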
# Procedure, shortened: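 SK-N-MC cells at 500-1,000 cells/well in growth media were pre-incubated 5 h, then exposed to compounds at 11-point dilutions for 48 h at 37 degrees C, 5% CO2. Viability was read as CellTiter-Glo luminescence.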
# [18] = qHTS of pediatric cancer cell lines to identify multiple opportunities for drug repurposing: Confirmatory screen for DAOY cells (AID 1347114); note: nearly all actives have a fitted effect of over 65% in size
# Procedure, shortened: as §3
# [19] = qHTS of pediatric cancer cell lines to identify multiple opportunities for drug repurposing: Confirmatory screen for U-2 OS cells (AID 1347122); note: nearly all actives have a fitted effect of over 65% in size
# Procedure, shortened: as §2
compound,measurement,setting,value
Cc1ncsc1CCCl,Potency,[1],inactive
same,Potency,[2],inactive
same,outcome,[3],inactive
same,outcome,[4],inactive
same,Potency,[5],inactive
C[C@]12CC[C@@H]3c4ccc(OC(=O)N(CCCl)CCCl)cc4CC[C@H]3[C@@H]1CC[C@@H]2OP(=O)(O)O,Potency,[1],inactive
same,Potency,[2],inactive
same,outcome,[3],inactive
same,outcome,[4],inactive
same,Potency,[5],inactive
CCCOC(=O)c1cncn1C(C)c1ccccc1 (stereo not drawn),Potency,[1],inactive
same,Potency,[2],inactive
same,outcome,[3],inactive
same,outcome,[4],inactive
same,Potency,[5],inactive
CCC(CC)(CNC(=O)CCCO)c1cccc(OC)c1,Potency,[1],inactive
same,Potency,[2],inactive
same,outcome,[3],inactive
same,outcome,[4],inactive
same,Potency,[5],inactive
CCC(C)(C)c1ccc(O)cc1,Potency,[6],inactive
same,Potency,[2],inactive
same,outcome,[3],inactive
same,outcome,[4],inactive
same,Potency,[5],inactive
COc1c2c(cc3c1OCO3)CCN(C)C2,Potency,[2],inactive
same,outcome,[4],inactive
same,Potency,[5],inactive
C[C@H]1[C@@H]2Cc3ccc(O)cc3[C@@]1(C)CCN2C,Potency,[2],inactive
same,outcome,[3],inactive
same,outcome,[4],inactive
same,Potency,[5],inactive
CC(C)NC(C)C,Potency,[1],inactive
same,Potency,[2],inactive
same,outcome,[3],inactive
same,outcome,[4],inactive
same,Potency,[5],inactive
CCCN(CCC)C(=O)Cc1c(-c2ccc(Cl)cc2)nc2ccc(Cl)cn12,Potency,[2],inactive
same,outcome,[3],inactive
same,outcome,[4],inactive
same,Potency,[7],inactive
same,Potency,[8],10.4 µM (active)
same,Potency,[9],inactive
same,outcome,[10],inactive
same,Potency,[11],inactive
same,outcome,[12],inactive
same,Potency,[13],inactive
same,outcome,[14],inactive
same,outcome,[15],inactive
same,Potency,[16],18.5 µM (active)
C[C@]12CCC(=O)C=C1CC[C@@H]1[C@@H]2CC[C@@]2(C)[C@H]1CC[C@]2(C)O,Potency,[6],inactive
same,outcome,[3],inactive
same,outcome,[4],inactive
same,Potency,[7],inactive
same,Potency,[8],inactive
same,Potency,[9],inactive
same,outcome,[10],inactive
same,Potency,[11],inactive
same,outcome,[12],inactive
same,Potency,[13],inactive
same,outcome,[15],inactive
same,Potency,[16],18.5 µM (active)
O=C(O)CCCc1ccc(N(CCCl)CCCl)cc1,Potency,[2],inactive
same,outcome,[3],inactive
same,outcome,[4],inactive
same,Potency,[5],inactive
same,Potency,[17],23.3 µM (active)
same,Potency,[9],inactive
same,Potency,[18],inactive
same,Potency,[11],9.27 µM (active)
same,Potency,[19],inactive
same,Potency,[16],inactive
C[C@]12CC[C@@H]3c4ccc(OC(=O)N(CCCl)CCCl)cc4CC[C@H]3[C@@H]1CC[C@@H]2O,Potency,[2],inactive
same,outcome,[3],inactive
same,outcome,[4],inactive
same,Potency,[5],inactive
CCOC(=O)CC(SP(=S)(OC)OC)C(=O)OCC (stereo not drawn),Potency,[1],inactive
same,Potency,[2],inactive
same,outcome,[3],inactive
same,outcome,[4],inactive
CC1(C)C(C=C(Cl)Cl)C1C(=O)OC(C#N)c1cccc(Oc2ccccc2)c1 (stereo not drawn),Potency,[1],inactive
same,Potency,[2],inactive
same,outcome,[3],inactive
same,outcome,[4],inactive
same,Potency,[5],inactive
C[C@@H]1CC2=CC(=O)CC[C@@H]2[C@H]2CC[C@@]3(C)[C@@H](CC[C@]3(C)O)[C@@H]21,Potency,[6],inactive
same,Potency,[2],inactive
same,outcome,[3],inactive
same,outcome,[4],inactive
COc1cccc(C(=O)CCN[C@@H](C)[C@H](O)c2ccccc2)c1,outcome,[3],inactive
C#CC(O)(C=CCl)CC (stereo not drawn),Potency,[1],inactive
same,Potency,[2],inactive
same,outcome,[3],inactive
same,outcome,[4],inactive
same,Potency,[5],inactive
O=[N+]([O-])O[C@H]1CO[C@H]2[C@@H]1OC[C@H]2O[N+](=O)[O-],Potency,[1],inactive
same,Potency,[2],inactive
same,outcome,[3],inactive
same,outcome,[4],inactive
same,Potency,[5],inactive
C[C@]12Cc3cn[nH]c3C[C@@H]1CC[C@@H]1[C@@H]2CC[C@@]2(C)[C@H]1CC[C@]2(C)O,Potency,[6],inactive
same,Potency,[2],inactive
same,outcome,[3],inactive
same,outcome,[4],inactive
CC(C)(N)Cc1ccccc1Cl,Potency,[1],inactive
same,Potency,[2],inactive
same,outcome,[3],inactive
same,outcome,[4],inactive
same,Potency,[5],inactive
O=C1OC(c2ccc(O)c(S(=O)(=O)O)c2)(c2ccc(O)c(S(=O)(=O)O)c2)c2c(Br)c(Br)c(Br)c(Br)c21,Potency,[1],inactive
same,Potency,[2],inactive
same,outcome,[3],inactive
same,outcome,[4],inactive
same,Potency,[5],inactive
C[C@]12CCC(=O)C=C1CC[C@@H]1[C@H]3CC[C@](C)(O)[C@@]3(C)CC[C@@H]12,Potency,[1],25.5 µM (active)
same,outcome,[3],inactive
CCCCCCC(=O)CCCCCC/C=C/C[C@@H](O)[C@H](O)[C@@](N)(CO)C(=O)O,Potency,[6],inactive
same,outcome,[3],inactive
same,outcome,[4],inactive
same,Potency,[5],inactive
CCN(CCO)CCn1c(Cc2ccccc2)nc2c1c(=O)n(C)c(=O)n2C,Potency,[1],inactive
same,Potency,[2],inactive
same,outcome,[3],inactive
same,outcome,[4],inactive
O=C1c2ccccc2C(=O)C1C(=O)C(c1ccccc1)c1ccccc1,outcome,[3],inactive
same,outcome,[4],inactive
same,Potency,[5],inactive
Clc1ccc(C(c2ccc(Cl)cc2)C(Cl)(Cl)Cl)cc1,Potency,[6],inactive
same,outcome,[3],inactive
same,outcome,[4],inactive
same,Potency,[5],inactive
Nc1ccccc1,Potency,[1],inactive
same,Potency,[2],inactive
same,outcome,[3],inactive
same,outcome,[4],inactive
same,Potency,[5],inactive
C[C@]12CC[C@H]3[C@@H](CCC4=CC(=O)CC[C@@H]43)[C@@H]1CC[C@@H]2OC(=O)CCC1CCCCC1,Potency,[2],inactive
same,outcome,[3],inactive
same,outcome,[4],inactive
CCc1cc2c(s1)-n1c(C)nnc1CN=C2c1ccccc1Cl,Potency,[6],inactive
same,Potency,[2],inactive
same,outcome,[3],inactive
same,outcome,[4],inactive
C[C@]12CCC(=O)C=C1CC[C@@H]1[C@@H]2CC[C@]2(C)C(=O)CC[C@@H]12,Potency,[6],inactive
same,Potency,[2],inactive
same,outcome,[3],inactive
same,outcome,[4],inactive
same,Potency,[5],inactive
CCN(CC)CCc1c[nH]c2ccccc12,Potency,[6],inactive
same,Potency,[2],inactive
same,outcome,[3],inactive
same,outcome,[4],inactive
C[C@]12CC[C@H]3[C@@H](CCC4=CC(=O)CC[C@@H]43)[C@@H]1CC[C@@H]2OC(=O)CCc1ccco1,Potency,[6],inactive
same,Potency,[2],inactive
same,outcome,[3],inactive
same,outcome,[4],inactive
same,Potency,[5],inactive
Oc1ccc(Cl)cc1,Potency,[1],inactive
same,Potency,[2],inactive
same,outcome,[3],inactive
same,outcome,[4],inactive
same,Potency,[5],inactive
CN1C(=O)COc2c(C(=O)NC3CN4CCC3CC4)cc(Cl)cc21 (stereo not drawn),Potency,[1],inactive
same,Potency,[2],inactive
same,outcome,[3],inactive
same,outcome,[4],inactive
same,Potency,[5],inactive
O=c1c(C2CC(c3ccc(-c4ccc(Br)cc4)cc3)Cc3ccccc32)c(O)sc2ccccc12 (stereo not drawn),outcome,[3],inactive
